# What was measured:
# Assay in all cases: DAPPL (digital affinity profiling via proximity ligation, sequencing); 10 mM Tris-HCl pH 7.5, 50 mM NaCl, 1 mM DTT, 4% glycerol, room temperature, 30 min; GST-TFs on glutathione beads, 16-mer random dsDNA library, 0.1% formaldehyde crosslink after washing; high values mean tight binding
# FEV = biological target: T1, FEV (Homo sapiens, UniProt Q99581 1-238); settings: protein: recombinant; tags: N-terminal GST; dsDNA, one strand shown
# T1 sequence: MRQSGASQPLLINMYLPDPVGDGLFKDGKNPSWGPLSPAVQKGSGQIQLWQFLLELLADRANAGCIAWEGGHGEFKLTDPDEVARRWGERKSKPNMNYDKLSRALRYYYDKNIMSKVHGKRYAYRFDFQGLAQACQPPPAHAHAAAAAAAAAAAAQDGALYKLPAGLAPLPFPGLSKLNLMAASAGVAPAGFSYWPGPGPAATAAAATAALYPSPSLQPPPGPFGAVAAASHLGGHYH
# Method in brief: (§1)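 The binding signal reported is, for every hexamer, its read frequency for a factor over its read frequency for the tag-only sample. Reads came from pools of yeast-expressed, GST-fused human transcription factors on glutathione beads, barcoded with DNA and mixed with that sample, which were incubated with 200 nmole of a random double-stranded 16-mer DNA library in Tris/NaCl/DTT/glycerol buffer at room temperature for 30 min. After washing, the pools were crosslinked with 0.1% formaldehyde, proximity-ligated with BsaI/T4 ligase for 1 h at 37 °C, PCR-amplified and sequenced on an Illumina NextSeq500.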
# ETV5 = ETV5 (Homo sapiens, UniProt P41161 1-510); settings: protein: recombinant; tags: N-terminal GST; dsDNA, one strand shown
# Method in brief: as §1
# HSF1 = HSF1 (Homo sapiens, UniProt Q00613 1-529); settings: protein: recombinant; tags: N-terminal GST; chain copies: 3; dsDNA, one strand shown
# Method in brief: as §1
# SPIC = biological target: T2, SPIC (Homo sapiens, UniProt Q8N5J4 1-248); settings: protein: recombinant; tags: N-terminal GST; dsDNA, one strand shown
# T2 sequence: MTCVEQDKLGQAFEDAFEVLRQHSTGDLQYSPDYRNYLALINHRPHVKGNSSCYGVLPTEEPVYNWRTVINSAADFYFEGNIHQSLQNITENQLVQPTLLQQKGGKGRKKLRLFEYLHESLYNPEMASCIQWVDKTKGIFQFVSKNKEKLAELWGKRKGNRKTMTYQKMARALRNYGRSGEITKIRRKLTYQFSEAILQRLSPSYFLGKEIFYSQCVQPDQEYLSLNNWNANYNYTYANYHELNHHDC
# Method in brief: as §1
# ELF4 = ELF4 (Homo sapiens, UniProt Q99607 1-663); settings: protein: recombinant; tags: N-terminal GST; dsDNA, one strand shown
# Method in brief: as §1
# ELK4 = biological target: T3, ELK4 (Homo sapiens, UniProt P28324-2 1-405); settings: protein: recombinant; tags: N-terminal GST; dsDNA, one strand shown
# T3 sequence: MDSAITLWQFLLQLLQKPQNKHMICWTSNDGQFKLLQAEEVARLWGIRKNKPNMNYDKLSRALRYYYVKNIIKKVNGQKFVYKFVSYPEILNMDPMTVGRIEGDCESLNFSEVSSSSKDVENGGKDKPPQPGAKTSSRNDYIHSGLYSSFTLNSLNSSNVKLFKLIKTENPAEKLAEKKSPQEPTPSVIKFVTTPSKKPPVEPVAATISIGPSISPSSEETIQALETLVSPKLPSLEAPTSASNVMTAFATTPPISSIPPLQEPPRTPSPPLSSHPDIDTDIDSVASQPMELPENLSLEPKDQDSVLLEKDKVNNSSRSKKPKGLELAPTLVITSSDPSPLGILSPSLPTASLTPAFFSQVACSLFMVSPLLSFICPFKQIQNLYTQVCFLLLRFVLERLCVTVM
# Method in brief: as §1
# ETV2 = biological target: T4, ETV2 (Homo sapiens, UniProt O00321 1-342); settings: protein: recombinant; tags: N-terminal GST; dsDNA, one strand shown
# T4 sequence: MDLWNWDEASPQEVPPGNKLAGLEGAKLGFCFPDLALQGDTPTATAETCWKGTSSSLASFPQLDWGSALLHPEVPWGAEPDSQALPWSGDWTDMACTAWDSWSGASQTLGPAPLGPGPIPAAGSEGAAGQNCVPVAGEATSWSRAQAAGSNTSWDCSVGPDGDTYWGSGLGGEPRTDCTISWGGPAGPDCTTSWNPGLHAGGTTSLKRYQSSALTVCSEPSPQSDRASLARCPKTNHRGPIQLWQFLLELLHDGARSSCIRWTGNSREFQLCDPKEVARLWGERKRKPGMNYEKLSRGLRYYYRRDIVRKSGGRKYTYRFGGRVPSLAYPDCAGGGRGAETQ
# Method in brief: as §1
# ELF3 = biological target: T5, ELF3 (Homo sapiens, UniProt P78545 1-371); settings: protein: recombinant; tags: N-terminal GST; dsDNA, one strand shown
# T5 sequence: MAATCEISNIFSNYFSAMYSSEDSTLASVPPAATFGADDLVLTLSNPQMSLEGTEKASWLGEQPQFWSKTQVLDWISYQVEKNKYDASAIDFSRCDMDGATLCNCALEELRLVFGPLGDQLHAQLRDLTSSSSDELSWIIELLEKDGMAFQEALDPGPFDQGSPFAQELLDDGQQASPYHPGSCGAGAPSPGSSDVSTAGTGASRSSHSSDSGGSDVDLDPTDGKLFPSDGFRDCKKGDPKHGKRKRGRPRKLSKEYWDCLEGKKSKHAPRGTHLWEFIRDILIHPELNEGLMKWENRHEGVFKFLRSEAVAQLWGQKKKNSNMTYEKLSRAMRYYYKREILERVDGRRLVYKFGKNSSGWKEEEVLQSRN
# Method in brief: as §1
# ETV1 = ETV1 (Homo sapiens, UniProt P50549 1-477); settings: protein: recombinant; tags: N-terminal GST; dsDNA, one strand shown
# Method in brief: as §1
# ERF = biological target: T6, ERF (Homo sapiens, UniProt P50548 1-548); settings: protein: recombinant; tags: N-terminal GST; dsDNA, one strand shown
# T6 sequence: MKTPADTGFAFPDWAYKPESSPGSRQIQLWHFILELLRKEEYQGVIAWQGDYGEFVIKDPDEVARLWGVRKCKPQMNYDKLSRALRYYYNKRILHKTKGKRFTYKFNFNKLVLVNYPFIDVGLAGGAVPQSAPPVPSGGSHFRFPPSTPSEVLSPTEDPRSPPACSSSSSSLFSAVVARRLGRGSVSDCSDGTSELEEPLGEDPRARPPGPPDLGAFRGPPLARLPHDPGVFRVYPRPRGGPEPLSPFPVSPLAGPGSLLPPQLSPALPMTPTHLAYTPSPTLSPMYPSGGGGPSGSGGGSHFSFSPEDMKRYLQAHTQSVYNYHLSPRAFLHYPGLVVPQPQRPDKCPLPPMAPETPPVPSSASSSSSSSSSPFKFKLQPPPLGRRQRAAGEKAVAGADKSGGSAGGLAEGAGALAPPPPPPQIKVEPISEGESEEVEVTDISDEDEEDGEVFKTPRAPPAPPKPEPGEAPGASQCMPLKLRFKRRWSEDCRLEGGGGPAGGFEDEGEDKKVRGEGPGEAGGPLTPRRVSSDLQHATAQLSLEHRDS
# Method in brief: as §1
# ETV3L = biological target: T7, ETV3L (Homo sapiens, UniProt Q6ZN32 1-361); settings: protein: recombinant; tags: N-terminal GST; dsDNA, one strand shown
# T7 sequence: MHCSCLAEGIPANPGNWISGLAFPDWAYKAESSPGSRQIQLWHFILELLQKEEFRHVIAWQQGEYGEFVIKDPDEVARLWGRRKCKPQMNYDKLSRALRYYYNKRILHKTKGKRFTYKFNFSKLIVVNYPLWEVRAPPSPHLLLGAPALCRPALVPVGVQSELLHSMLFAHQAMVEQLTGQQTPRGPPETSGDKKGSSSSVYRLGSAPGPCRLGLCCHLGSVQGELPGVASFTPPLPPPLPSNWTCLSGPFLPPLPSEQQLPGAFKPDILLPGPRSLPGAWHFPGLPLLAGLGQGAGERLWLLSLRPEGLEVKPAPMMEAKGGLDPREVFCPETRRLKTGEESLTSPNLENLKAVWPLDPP
# Method in brief: as §1
# ETS2 = biological target: T8, ETS2 (Homo sapiens, UniProt P15036 1-469); settings: protein: recombinant; tags: N-terminal GST; dsDNA, one strand shown
# T8 sequence: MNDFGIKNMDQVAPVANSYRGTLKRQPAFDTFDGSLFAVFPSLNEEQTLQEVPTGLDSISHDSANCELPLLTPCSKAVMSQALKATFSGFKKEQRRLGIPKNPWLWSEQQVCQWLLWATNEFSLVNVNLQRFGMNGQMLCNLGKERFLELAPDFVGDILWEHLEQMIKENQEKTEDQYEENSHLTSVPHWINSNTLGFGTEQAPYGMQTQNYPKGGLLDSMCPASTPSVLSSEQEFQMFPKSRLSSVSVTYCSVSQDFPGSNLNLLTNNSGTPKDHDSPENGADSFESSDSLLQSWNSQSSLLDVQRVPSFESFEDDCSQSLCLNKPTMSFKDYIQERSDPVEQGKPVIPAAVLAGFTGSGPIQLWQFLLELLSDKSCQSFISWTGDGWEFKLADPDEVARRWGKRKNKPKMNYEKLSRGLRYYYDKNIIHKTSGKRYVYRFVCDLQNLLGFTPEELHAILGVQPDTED
# Method in brief: as §1
# SPDEF = biological target: T9, SPDEF (Homo sapiens, UniProt O95238 1-335); settings: protein: recombinant; tags: N-terminal GST; dsDNA, one strand shown
# T9 sequence: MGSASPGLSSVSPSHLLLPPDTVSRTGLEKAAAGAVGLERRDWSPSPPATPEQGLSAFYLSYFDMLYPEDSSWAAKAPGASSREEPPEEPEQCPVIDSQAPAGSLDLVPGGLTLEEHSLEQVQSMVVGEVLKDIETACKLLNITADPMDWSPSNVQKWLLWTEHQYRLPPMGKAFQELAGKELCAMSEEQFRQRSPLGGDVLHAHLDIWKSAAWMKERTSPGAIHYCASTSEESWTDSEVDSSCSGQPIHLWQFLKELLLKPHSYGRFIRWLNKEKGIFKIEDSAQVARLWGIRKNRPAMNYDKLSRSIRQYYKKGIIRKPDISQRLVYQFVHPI
# Method in brief: as §1
# ETV7 = biological target: T10, ETV7 (Homo sapiens, UniProt Q9Y603 1-341); settings: protein: recombinant; tags: N-terminal GST; dsDNA, one strand shown
# T10 sequence: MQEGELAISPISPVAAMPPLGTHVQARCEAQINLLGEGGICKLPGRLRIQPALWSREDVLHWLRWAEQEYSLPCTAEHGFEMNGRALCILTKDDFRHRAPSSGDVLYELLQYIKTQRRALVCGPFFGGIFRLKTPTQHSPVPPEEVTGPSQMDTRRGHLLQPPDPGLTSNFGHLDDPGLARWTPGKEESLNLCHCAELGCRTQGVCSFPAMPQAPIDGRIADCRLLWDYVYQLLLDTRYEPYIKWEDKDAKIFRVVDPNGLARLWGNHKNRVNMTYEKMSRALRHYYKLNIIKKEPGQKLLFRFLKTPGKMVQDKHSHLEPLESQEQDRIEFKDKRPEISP
# Method in brief: as §1
# ELF5 = biological target: T11, ELF5 (Homo sapiens, UniProt Q9UKW6-2 1-255); settings: protein: recombinant; tags: N-terminal GST; dsDNA, one strand shown
# T11 sequence: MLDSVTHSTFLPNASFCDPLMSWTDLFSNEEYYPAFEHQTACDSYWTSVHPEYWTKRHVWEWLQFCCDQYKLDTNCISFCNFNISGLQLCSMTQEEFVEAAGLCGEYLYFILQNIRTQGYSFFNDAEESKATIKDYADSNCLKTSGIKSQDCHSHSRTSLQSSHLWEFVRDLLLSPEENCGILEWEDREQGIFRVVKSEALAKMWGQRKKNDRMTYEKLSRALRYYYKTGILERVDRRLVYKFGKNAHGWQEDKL
# Method in brief: as §1
# ETV3 = biological target: T12, ETV3 (Homo sapiens, UniProt P41162-2 1-143); settings: protein: recombinant; tags: N-terminal GST; dsDNA, one strand shown
# T12 sequence: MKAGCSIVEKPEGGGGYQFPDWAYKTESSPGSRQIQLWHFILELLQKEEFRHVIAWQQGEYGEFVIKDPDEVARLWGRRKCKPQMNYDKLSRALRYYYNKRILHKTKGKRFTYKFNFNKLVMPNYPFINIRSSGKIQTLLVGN
# Method in brief: as §1
# ETV6 = ETV6 (Homo sapiens, UniProt P41212 1-452); settings: protein: recombinant; tags: N-terminal GST; dsDNA, one strand shown
# Method in brief: as §1
# ELF4, sequence (Q99607 whole entry): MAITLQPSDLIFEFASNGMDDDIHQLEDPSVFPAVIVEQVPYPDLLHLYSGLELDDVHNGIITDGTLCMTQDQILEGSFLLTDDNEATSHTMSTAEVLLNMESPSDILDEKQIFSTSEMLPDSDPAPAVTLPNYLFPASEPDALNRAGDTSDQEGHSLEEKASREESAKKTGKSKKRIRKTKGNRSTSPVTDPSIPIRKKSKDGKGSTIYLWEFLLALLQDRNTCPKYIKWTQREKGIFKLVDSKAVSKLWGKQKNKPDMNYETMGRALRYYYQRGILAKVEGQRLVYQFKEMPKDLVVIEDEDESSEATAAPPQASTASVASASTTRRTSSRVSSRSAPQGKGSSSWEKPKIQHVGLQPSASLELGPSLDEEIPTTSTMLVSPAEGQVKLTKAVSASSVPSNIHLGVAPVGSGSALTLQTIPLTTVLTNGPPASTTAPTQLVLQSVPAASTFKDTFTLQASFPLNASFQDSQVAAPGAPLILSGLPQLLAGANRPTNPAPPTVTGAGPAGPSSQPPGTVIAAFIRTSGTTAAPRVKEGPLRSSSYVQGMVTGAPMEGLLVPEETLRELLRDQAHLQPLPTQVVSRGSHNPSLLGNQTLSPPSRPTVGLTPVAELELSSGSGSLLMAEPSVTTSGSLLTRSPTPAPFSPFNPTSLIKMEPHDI
# HSF1, sequence (Q00613 whole entry): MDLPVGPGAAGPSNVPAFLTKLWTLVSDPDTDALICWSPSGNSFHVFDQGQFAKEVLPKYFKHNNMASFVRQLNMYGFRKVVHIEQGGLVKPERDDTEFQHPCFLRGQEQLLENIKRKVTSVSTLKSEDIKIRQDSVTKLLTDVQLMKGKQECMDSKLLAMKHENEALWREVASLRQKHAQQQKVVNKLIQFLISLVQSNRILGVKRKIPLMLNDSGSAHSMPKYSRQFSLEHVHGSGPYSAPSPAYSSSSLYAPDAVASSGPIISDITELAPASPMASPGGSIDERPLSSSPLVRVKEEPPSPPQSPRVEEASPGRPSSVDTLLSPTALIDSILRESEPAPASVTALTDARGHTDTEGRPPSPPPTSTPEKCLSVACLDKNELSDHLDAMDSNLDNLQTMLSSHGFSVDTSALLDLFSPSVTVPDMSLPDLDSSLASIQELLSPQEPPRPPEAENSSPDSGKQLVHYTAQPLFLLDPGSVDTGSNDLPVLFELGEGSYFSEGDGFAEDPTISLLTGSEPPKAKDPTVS
# ETV1, sequence (P50549 whole entry): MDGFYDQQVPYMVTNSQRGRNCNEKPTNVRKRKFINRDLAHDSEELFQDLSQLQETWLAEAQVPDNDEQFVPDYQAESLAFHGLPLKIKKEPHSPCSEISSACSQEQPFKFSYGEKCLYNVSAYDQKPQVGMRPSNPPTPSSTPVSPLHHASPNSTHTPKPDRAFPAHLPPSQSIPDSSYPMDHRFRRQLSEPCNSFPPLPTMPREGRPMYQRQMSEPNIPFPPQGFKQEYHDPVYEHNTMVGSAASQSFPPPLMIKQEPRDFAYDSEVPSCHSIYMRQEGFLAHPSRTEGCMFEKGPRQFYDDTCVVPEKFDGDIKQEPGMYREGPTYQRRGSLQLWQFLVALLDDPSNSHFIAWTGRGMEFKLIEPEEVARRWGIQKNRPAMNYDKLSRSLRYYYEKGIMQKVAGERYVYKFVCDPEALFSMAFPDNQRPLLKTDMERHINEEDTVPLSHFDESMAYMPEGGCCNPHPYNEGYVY
# ETV5, sequence (P41161 whole entry): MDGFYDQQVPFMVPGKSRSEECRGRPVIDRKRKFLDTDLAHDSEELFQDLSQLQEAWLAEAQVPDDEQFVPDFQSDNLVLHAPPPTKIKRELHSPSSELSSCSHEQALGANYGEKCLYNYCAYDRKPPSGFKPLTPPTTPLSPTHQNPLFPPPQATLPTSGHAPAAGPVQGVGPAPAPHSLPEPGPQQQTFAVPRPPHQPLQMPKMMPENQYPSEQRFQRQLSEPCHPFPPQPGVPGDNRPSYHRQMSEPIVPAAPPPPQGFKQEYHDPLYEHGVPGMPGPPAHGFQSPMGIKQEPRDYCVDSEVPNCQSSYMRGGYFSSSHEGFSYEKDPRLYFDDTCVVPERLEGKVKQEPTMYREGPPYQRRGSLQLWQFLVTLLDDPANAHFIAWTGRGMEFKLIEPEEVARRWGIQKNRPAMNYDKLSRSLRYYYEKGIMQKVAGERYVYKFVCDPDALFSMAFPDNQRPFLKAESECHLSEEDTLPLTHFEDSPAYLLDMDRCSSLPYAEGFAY
# ETV6, sequence (P41212 whole entry): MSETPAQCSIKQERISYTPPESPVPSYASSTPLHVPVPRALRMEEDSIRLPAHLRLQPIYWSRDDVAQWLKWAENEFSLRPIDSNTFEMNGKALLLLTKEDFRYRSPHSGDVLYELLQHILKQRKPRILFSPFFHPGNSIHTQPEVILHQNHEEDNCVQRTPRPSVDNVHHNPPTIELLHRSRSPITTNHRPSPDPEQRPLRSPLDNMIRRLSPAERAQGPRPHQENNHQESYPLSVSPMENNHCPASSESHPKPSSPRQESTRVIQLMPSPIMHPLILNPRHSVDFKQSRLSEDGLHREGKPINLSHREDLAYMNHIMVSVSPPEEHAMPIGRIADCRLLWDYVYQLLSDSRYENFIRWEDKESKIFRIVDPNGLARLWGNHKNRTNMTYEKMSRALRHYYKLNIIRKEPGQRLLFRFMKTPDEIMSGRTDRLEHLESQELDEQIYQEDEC
sequence,measurement,setting,value
ACGTAC,binding signal,FEV,"1.17 fold enrichment (6-mer frequency, TF over GST control)"
same,binding signal,ETV5,"1.21 fold enrichment (6-mer frequency, TF over GST control)"
same,binding signal,HSF1,"1.04 fold enrichment (6-mer frequency, TF over GST control)"
same,binding signal,SPIC,"1.18 fold enrichment (6-mer frequency, TF over GST control)"
same,binding signal,ELF4,"1.23 fold enrichment (6-mer frequency, TF over GST control)"
same,binding signal,ELK4,"1.24 fold enrichment (6-mer frequency, TF over GST control)"
same,binding signal,ETV2,"1.32 fold enrichment (6-mer frequency, TF over GST control)"
same,binding signal,ELF3,"1.25 fold enrichment (6-mer frequency, TF over GST control)"
same,binding signal,ETV1,"1.18 fold enrichment (6-mer frequency, TF over GST control)"
same,binding signal,ERF,"1.16 fold enrichment (6-mer frequency, TF over GST control)"
same,binding signal,ETV3L,"1.12 fold enrichment (6-mer frequency, TF over GST control)"
same,binding signal,ETS2,"1.19 fold enrichment (6-mer frequency, TF over GST control)"
same,binding signal,SPDEF,"1.13 fold enrichment (6-mer frequency, TF over GST control)"
same,binding signal,ETV7,"1.24 fold enrichment (6-mer frequency, TF over GST control)"
same,binding signal,ELF5,"1.15 fold enrichment (6-mer frequency, TF over GST control)"
same,binding signal,ETV3,"1.12 fold enrichment (6-mer frequency, TF over GST control)"
same,binding signal,ETV6,"1.25 fold enrichment (6-mer frequency, TF over GST control)"
